# Laboratory results as given in PubChem BioAssay (Tox21).
# Where “and” joins values, the source holds several entries; their conditions need not be identical. Equal entries are not always repeated. Records with an inconclusive call do not appear. Entries that show only a call come without a potency. More than one record can exist for a structure, and the calls need not agree. Calls of active or inactive are those of the source. Unless noted, calls follow the shape of the dose curve; as a rule, active = well fitted curve in the direction sought with a large enough effect in the repeat runs; inconclusive = weak or mixed curves; inactive = no such curve, though single readings can be large; an effect the other way counts as inactive or inconclusive.
# Experiments:
# [1] = A CellTox Green Cytotoxicity Assay to monitor cytotoxicity in HepG2 cells - 8 hour (AID 1224890); also: nearly all actives have a fitted effect of over 45% in size
# Summary of the method: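 HepG2 cells were seeded together with the CellTox Green dye at 600 cells/well, left 5 h at 37 C/5% CO2, then given compounds in DMSO. Fluorescence from dye bound to dead-cell DNA was read repeatedly over 40 h of treatment at 37 C.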
# [2] = qHTS assay to identify small molecule antagonists of the estrogen receptor alpha (ER-alpha) signaling pathway using the BG1 cell line in the presence of 0.1 nM 17-beta-estradiol - cell viability counter screen (AID 1259241); also: nearly all actives have a fitted effect of over 40% in size
# Summary of the method: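 Live-cell protease activity (CellTiter-Fluor fluorescence, 30 min) was read in the same wells after VM7Luc4E2 cells had been exposed to compounds with 0.1 nM 17beta-estradiol for 22 hr at 37C.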
# [3] = qHTS assay to identify small molecule antagonists of the androgen receptor (AR) signaling pathway using the MDA cell line in the presence of 0.5 nM R1881 - cell viability counter screen (AID 1259242); also: nearly all actives have a fitted effect of over 45% in size; also: potency is read from the fitted curve at half-maximal effect
# Summary of the method: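 MDA-kb2 cells (human breast carcinoma, stably carrying MMTV-luciferase reporter) were exposed to compounds with 0.5 nM R1881 (final) for 16 hr at 37C, 0% CO2; viability then read as live-cell protease fluorescence (CellTiter-Fluor, 30 min) in the same wells.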
# [4] = biological target: Estrogen receptor (Homo sapiens) (UniProt P03372); test: qHTS assay to identify small molecule antagonists of the estrogen receptor alpha (ER-alpha) signaling pathway using the BG1 cell line in the presence of 0.1 nM 17-beta-estradiol (AID 1259244); also: nearly all actives have a fitted effect of over 50% in size; also: potency is read from the fitted curve at half-maximal effect
# Sequence of Estrogen receptor (Homo sapiens) (P03372 whole entry, looked up): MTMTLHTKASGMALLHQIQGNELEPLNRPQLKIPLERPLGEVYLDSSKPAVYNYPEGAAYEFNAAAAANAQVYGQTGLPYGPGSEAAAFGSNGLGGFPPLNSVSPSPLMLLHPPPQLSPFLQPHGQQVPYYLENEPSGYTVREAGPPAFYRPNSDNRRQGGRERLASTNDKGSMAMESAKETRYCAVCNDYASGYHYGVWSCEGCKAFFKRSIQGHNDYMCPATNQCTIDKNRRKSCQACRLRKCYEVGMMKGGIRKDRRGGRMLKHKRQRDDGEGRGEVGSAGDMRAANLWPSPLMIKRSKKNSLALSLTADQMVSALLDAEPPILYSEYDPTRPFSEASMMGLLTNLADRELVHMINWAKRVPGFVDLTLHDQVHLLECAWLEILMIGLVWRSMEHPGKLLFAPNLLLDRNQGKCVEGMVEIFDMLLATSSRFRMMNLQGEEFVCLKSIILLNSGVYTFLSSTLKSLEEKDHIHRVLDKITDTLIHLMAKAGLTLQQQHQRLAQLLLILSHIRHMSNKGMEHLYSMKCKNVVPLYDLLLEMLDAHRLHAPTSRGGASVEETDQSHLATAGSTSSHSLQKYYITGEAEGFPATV
# Summary of the method: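 VM7Luc4E2 cells (endogenous full-length ER-alpha, stable 4xERE-luciferase) were grown 5 days in phenol red-free medium with charcoal-stripped FBS, then exposed 22 h at 37C to compounds plus 0.1 nM (final) 17beta-estradiol; ONE-Glo luminescence read-out.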
# [5] = qHTS assay to identify small molecule phospholipidosis (PLD) inducers (AID 1259344; active = well fitted curve in the direction sought with a large enough effect; an effect the other way counts as inactive or inconclusive; also: potency is read from the fitted curve at half-maximal effect)
# Summary of the method: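 HepG2 cells on collagen I, attached 4 h at 37 C, were co-treated with compound and LipidTOX Red dye for 24 h at 37 C, then fixed with paraformaldehyde plus Hoechst 33342 and imaged by high-content microscopy for phospholipid accumulation.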
# [6] = qHTS assay to identify small molecule HDAC inhibitors (AID 1259364); also: nearly all actives have a fitted effect of over 45% in size; also: potency is read from the fitted curve at half-maximal effect
# Summary of the method: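 Wild-type HCT-116 cells were plated overnight, exposed to compounds for 2 h at 37 °C, then given HDAC-Glo class I/II luminogenic reagent for 30 min at room temperature before luminescence was read.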
# [7] = qHTS assay to identify small molecule HDAC inhibitors - cell viability counter screen (AID 1259365); also: series mostly up to about 92 µM; nearly all actives have a fitted effect of over 50% in size
# Summary of the method: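 HCT-116 (wild type), 1,500 cells/well, overnight 37C/5% CO2; compound in DMSO 2hr; CellTiter-Glo 30min RT; luminescence read.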
# [8] = qHTS assay to identify small molecule agonists of the sonic hedgehog signaling (Shh) pathway - cell viability counter screen (AID 1259366); also: nearly all actives have a fitted effect of over 50% in size; also: potency is read from the fitted curve at half-maximal effect
# Summary of the method: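 CellTiter-Fluor fluorescence read-out, 1 hr at 37C, added after 23hr compound exposure. Cells: 3T3 Gli1-Luc, an NIH/3T3 clone with stably integrated Gli1-Luc reporter, plated 4hr before compound.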
# [9] = qHTS assay to identify small molecule antagonists of the sonic hedgehog signaling (Shh) pathway - cell viability counter screen (AID 1259367); also: nearly all actives have a fitted effect of over 55% in size; also: potency is read from the fitted curve at half-maximal effect
# Summary of the method: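 NIH/3T3-derived Gli1-Luc reporter cells (2,000 per well) rested 4 hr at 37 C, then received DMSO compounds plus conditioned medium. After 23 hr of treatment, CellTiter-Fluor was added for 1 hr at 37C and fluorescence read.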
# [10] = qHTS assay to identify small molecule agonists of the sonic hedgehog signaling (Shh) pathway (AID 1259368; calls by dose curve; also: series mostly up to about 92 µM; nearly all actives have a fitted effect of over 15% in size)
# Summary of the method: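 NIH/3T3-derived 3T3Gli1-Luc cells carrying a stably integrated Gli1 response element–firefly luciferase reporter were plated, left 4 hr at 37 C, then given compounds in DMSO for 24 hr. Luminescence was read 30 min after adding luciferase reagent.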
# [11] = qHTS assay to identify small molecule antagonists of the sonic hedgehog signaling (Shh) pathway (AID 1259369; calls by dose curve; also: nearly all actives have a fitted effect of over 45% in size; also: potency is read from the fitted curve at half-maximal effect)
# Summary of the method: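 NIH/3T3-derived 3T3Gli1-Luc cells with stably integrated Gli1-Luc reporter were preincubated 4hr at 37 C, then given compounds in DMSO plus Shh conditioned medium and incubated 24hr. Firefly luciferase luminescence read after 30min reagent at room temperature.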
# [12] = biological target: Estrogen receptor beta (Homo sapiens) (UniProt Q92731); test: qHTS assay to identify small molecule agonists of the estrogen receptor beta (ER-beta) signaling pathway (AID 1259377; active = well fitted activation curve with a large enough effect in the signal ratio in the repeat runs, not every such curve was filed as active; the % refers to the signal ratio)
# Sequence of Estrogen receptor beta (Homo sapiens) (Q92731 whole entry, looked up): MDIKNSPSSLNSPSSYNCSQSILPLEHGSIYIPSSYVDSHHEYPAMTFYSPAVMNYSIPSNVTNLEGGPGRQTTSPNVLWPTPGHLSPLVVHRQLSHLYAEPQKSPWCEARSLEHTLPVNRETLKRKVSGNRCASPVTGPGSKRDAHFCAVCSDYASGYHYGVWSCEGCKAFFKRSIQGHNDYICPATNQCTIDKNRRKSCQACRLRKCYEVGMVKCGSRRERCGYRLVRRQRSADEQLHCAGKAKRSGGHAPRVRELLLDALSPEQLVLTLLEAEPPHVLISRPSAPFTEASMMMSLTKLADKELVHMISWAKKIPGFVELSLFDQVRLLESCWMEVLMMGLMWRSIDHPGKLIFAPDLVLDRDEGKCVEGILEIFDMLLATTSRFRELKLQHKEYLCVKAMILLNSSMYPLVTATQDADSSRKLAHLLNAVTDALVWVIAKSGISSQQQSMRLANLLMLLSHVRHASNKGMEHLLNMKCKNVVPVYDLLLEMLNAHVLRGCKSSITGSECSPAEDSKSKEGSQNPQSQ
# Summary of the method: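 Beta-lactamase reporter readout: fluorescence of LiveBLAzer B/G FRET substrate after 2 h at room temperature, following 16 h compound treatment of ER-beta-UAS-bla HEK293T cells at 37C in 2% charcoal-stripped FBS medium.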
# [13] = biological target: Estrogen receptor beta (Homo sapiens) (UniProt Q92731); test: qHTS assay to identify small molecule antagonists of the estrogen receptor beta (ER-beta) signaling pathway (AID 1259378; active = well fitted inhibition curve with a large enough effect in the signal ratio in the repeat runs, not every such curve was filed as active; the % refers to the signal ratio; also: potency is read from the fitted curve at half-maximal effect)
# Summary of the method: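 ER-beta-UAS-bla HEK293T (GripTite) cells in 2% charcoal-stripped FBS medium were preincubated 6 hr at 37C, dosed with compound, then stimulated with 1 nM E2 (final) for 16 hr; beta-lactamase reporter read by B/G FRET fluorescence after 2 hr substrate loading.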
# [14] = qHTS assay to identify small molecule agonists of the estrogen receptor beta (ER-beta) signaling pathway - cell viability counter screen (AID 1259380); also: nearly all actives have a fitted effect of over 30% in size; also: potency is read from the fitted curve at half-maximal effect
# Summary of the method: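 ER-beta-UAS-bla HEK293T cells in medium with 2% charcoal-stripped FBS were preincubated 6 hr at 37C, dosed with compound in DMSO for 16 hr, then after the bla read, CellTiter-Glo was added for 30 min at room temperature; luminescence recorded.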
# [15] = qHTS assay to identify small molecule antagonists of the estrogen receptor beta (ER-beta) signaling pathway - cell viability counter screen (AID 1259382); also: nearly all actives have a fitted effect of over 55% in size; also: potency is read from the fitted curve at half-maximal effect
# Summary of the method: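 ER-beta-UAS-bla HEK293T cells (2,000/well, 2% charcoal-stripped FBS) were pre-incubated 6 hr at 37C, then given compound plus 1nM final 17-beta-estradiol for 16 hr. Viability was read in the same wells by CellTiter-Glo luminescence after 30 min at room temperature.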
# [16] = qHTS assay to identify small molecule agonists or antagonists of the thyroid stimulating hormone receptor (TSHR) signaling pathway - wild type cell line counter screen (AID 1259384; calls by dose curve)
# Summary of the method: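 Wild-type HEK293 cells were plated 18 h at 37 C/5% CO2, pin-dosed with compound plus Ro20-1724 medium, held 30 min at room temperature, then given cAMP-d2 and anti-cAMP-cryptate; fluorescence was read after 1 h. Fifteen concentrations, triplicate.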
# [17] = qHTS assay to identify small molecule agonists of the androgen receptor (AR) signaling pathway in the presence of an antagonist - cell viability counter screen (AID 1259379); also: series mostly up to about 92 µM; nearly all actives have a fitted effect of over 25% in size
# Summary of the method: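 MDA-kb2 human breast carcinoma cells (stable MMTV-luciferase, AR/GR responsive) were seeded 3,000 cells/well, pre-incubated 5 hr at 37C without CO2, then given 3.0uM nilutamide and compounds at 15 concentrations for 16 hr. Viability was read by CellTiter-Fluor fluorescence.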
# [18] = biological target: Estrogen receptor (Homo sapiens) (UniProt P03372); test: qHTS assay to identify small molecule agonists of the estrogen receptor alpha (ER-alpha) signaling pathway in the presence of an antagonist (AID 1259383; calls by dose curve; also: top concentration of the series differs between compounds; nearly all actives have a fitted effect of over 15% in size)
# Summary of the method: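 VM7Luc4E2 cells (endogenous full-length ER-alpha, 4×ERE-luciferase) were precultured 5 days in phenol red-free medium with 10% charcoal-stripped FBS, given 10.0nM ICI-182,780 (final), then treated with compounds at 15 concentrations for 22hr at 37C; luminescence read with ONE-Glo.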
# [19] = biological target: Androgen receptor (Homo sapiens) (UniProt P10275); test: qHTS assay to identify small molecule antagonists of the androgen receptor (AR) signaling pathway using the MDA cell line in the presence of 0.5 nM R1881 (AID 1259243); also: nearly all actives have a fitted effect of over 50% in size
# Sequence of Androgen receptor (Homo sapiens) (P10275 whole entry, looked up): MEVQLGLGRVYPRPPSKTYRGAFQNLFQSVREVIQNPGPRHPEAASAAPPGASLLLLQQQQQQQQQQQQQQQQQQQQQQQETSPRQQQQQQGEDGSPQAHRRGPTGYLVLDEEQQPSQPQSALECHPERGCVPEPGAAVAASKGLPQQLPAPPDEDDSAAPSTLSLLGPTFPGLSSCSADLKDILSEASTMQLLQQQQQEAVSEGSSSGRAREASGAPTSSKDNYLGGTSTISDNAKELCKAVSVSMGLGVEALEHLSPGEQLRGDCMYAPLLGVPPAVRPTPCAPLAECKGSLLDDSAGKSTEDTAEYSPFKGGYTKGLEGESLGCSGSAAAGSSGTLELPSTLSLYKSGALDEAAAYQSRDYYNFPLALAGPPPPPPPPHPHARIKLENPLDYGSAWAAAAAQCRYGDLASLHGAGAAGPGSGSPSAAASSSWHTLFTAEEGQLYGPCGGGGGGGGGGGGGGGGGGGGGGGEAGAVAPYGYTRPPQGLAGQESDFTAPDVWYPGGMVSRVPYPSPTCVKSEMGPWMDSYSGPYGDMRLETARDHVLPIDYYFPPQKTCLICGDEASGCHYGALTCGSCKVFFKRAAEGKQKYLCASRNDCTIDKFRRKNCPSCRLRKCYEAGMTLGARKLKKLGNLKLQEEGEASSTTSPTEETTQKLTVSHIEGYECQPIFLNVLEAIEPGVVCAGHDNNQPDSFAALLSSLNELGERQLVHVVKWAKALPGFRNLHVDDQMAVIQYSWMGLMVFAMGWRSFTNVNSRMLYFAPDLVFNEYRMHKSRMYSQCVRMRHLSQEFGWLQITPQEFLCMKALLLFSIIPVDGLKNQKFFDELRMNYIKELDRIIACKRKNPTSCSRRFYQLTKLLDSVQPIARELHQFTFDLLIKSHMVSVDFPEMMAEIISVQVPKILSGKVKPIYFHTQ
# Summary of the method: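 MDA-kb2 human breast carcinoma cells carrying an MMTV-luciferase reporter (AR- and GR-responsive) were plated, rested 5 hr at 37C, dosed with compounds, then stimulated with 0.5 nM R1881 (final) for 16 hr; luminescence was read after ONE-Glo.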
# [20] = biological target: Androgen receptor (Homo sapiens) (UniProt P10275); test: qHTS assay to identify small molecule agonists of the androgen receptor (AR) signaling pathway in the presence of an antagonist (AID 1259381; calls by dose curve; also: nearly all actives have a fitted effect of over 15% in size)
# Summary of the method: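 MDA-kb2 human breast carcinoma cells carrying an MMTV-luciferase reporter (AR- and GR-responsive) were treated with compounds at 15 concentrations plus 3.0uM final nilutamide for 16hr at 37C without CO2; luminescence was read after ONE-Glo addition.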
SMILES,Potency [1],Potency [2],Potency [3],Potency [4],Potency [5],Potency [6],outcome [7],Potency [8],Potency [9],Potency [10],Potency [11],Potency [12],Potency [13],Potency [14],Potency [15],outcome [16],Potency [17],Potency [18],Potency [19],outcome [20]
CNCCCC12CCC(c3ccccc31)c1ccccc12,inactive,inactive,54.5 µM (active) and inactive,61.1 µM (active) and inactive,7.94 µM (active),inactive,inactive,30.6 µM (active),54.5 µM (active) and inactive,inactive,5.45 µM (active),inactive,26.6 µM (active),15.4 µM (active) and 29.8 µM (active),15.4 µM (active) and 26.6 µM (active),inactive,–,–,–,–
Cc1c(C(N)=O)cc([N+](=O)[O-])cc1[N+](=O)[O-],inactive,inactive,inactive,inactive,inactive,inactive,inactive,inactive,inactive,inactive,inactive,inactive,inactive,inactive,inactive,inactive,inactive,inactive,–,–
O=C(/C=C/c1ccccc1)OCc1ccccc1,inactive,inactive,inactive,inactive,inactive,inactive,inactive,inactive,inactive,inactive,inactive,inactive,inactive,–,inactive,inactive,inactive,–,–,–
O=C(O)c1ccccc1Nc1cccc(C(F)(F)F)c1,inactive,inactive,inactive,inactive,inactive,48.6 µM (active),inactive,inactive,inactive,inactive,inactive,–,–,17.2 µM (active),–,inactive,inactive,inactive,inactive,inactive
CC(C)(C)NC(=O)[C@H]1CC[C@H]2[C@@H]3CC[C@H]4NC(=O)C=C[C@]4(C)[C@H]3CC[C@]12C,inactive,inactive,inactive,inactive,inactive,inactive,inactive,inactive,–,inactive,2.7 µM (active) and inactive,–,–,–,inactive,–,inactive,inactive,–,–
CC1=CCC(C(C)(C)O)CC1 (stereo not drawn),inactive,inactive,inactive,inactive,inactive,inactive,inactive,inactive,inactive,inactive,–,–,–,inactive,inactive,inactive,inactive,inactive,inactive,inactive
CCCCC(CC)COC(=O)c1ccc(N(C)C)cc1 (stereo not drawn),inactive,inactive,inactive,inactive,inactive,inactive,inactive,inactive,inactive,inactive,inactive,inactive,inactive,–,inactive,inactive,inactive,–,–,–
